According to the supplement of paper PMC12067093, “Discovery and optimisation of a covalent ligand for TRIM25 and its application to targeted protein ubiquitination” (Chemical Science, 2025):
Of roughly 21,000 targets only a part is listed; those with the largest changes were picked by preference.

compound: Cc1cc(ccc1-c1ccccc1)C(=O)N1CCCN(CC1)C(=O)CCl [compound 10]; experiment: probe-labelled cysteine peptide fold change vs DMSO (competition) (log2 fold change); higher = less target engagement (more negative = stronger competition); details: 10 µM; THP-1; incubation time: 4 h
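Further: competitive profiling in live THP-1 cells: cysteine peptides tagged with an iodoacetamide desthiobiotin (IA-DTB) probe, intensity after compound treatment relative to DMSO-treated cells.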

First: CTNNA1_P35221_461_MSASQLEALCPQVINAALALAAK (UniProt P35221)
Second: CTR9_Q6PD62_196_TNPGCPAEVR (UniProt Q6PD62)
The “probe-labelled cysteine peptide fold change” value of the first is higher: 0.108 for the first, -0.0165 for the second.

Going from “CSDE1_O75534_657_FQLCVLGQNAQTMAYNITPLR (UniProt O75534)” to “DNM1L_O00429_446_IIQHCSNYSTQELLR (UniProt O00429)”, the “probe-labelled cysteine peptide fold change” value falls from 0.223 to -0.165.

First: CTSH_P09668_272_TGIYSSTSCHK (UniProt P09668)
Second: CXXC1_Q9P0U4_38_KPDINCFMIGCDNCNEWFHGDCIR (UniProt Q9P0U4)
The “probe-labelled cysteine peptide fold change” value of the first is higher: 0.176 for the first, 0.0402 for the second.

Compared with “DBR1_Q9UK59_36_RGPGPVDLLLCCGDFQAVR (UniProt Q9UK59)”, “DCLRE1C_Q96SD1_34_AYFLSHCHK (UniProt Q96SD1)” is lower in “probe-labelled cysteine peptide fold change” value: 0.0792 for the first, -0.0775 for the second.

First: CRTAP_O75718_273_DFYLSIADHYVEVLECK (UniProt O75718)
Second: CPSF1_Q10570_1102_IELQEWEHVTCMK (UniProt Q10570)
The “probe-labelled cysteine peptide fold change” value of the first is lower: -0.146 for the first, 0.0314 for the second.

Going from “COMT_P21964_241_GSSCFECTHYQSFLEYR (UniProt P21964)” to “CORO1B_Q9BR76_25_NDQCYEDIR (UniProt Q9BR76)”, the “probe-labelled cysteine peptide fold change” value falls from 0.0648 to -0.0464.

Compared with “DDX17_Q92841_166+199_GGDVCPKPVFAFHHANFPQYVMDVLMDQHFTEPTPIQCQGFPLALSGR (UniProt Q92841)”, “COX17_Q14061_23+24_KPLKPCCACPETK (UniProt Q14061)” is lower in “probe-labelled cysteine peptide fold change” value: -0.28 for the first, -0.321 for the second.

Going from “DNAJB1_P25685_179_VSLEEIYSGCTK (UniProt P25685)” to “DIAPH2_O60879_775_NEYDDLCEPEQFGVVMSSVK (UniProt O60879)”, the “probe-labelled cysteine peptide fold change” value falls from -0.0218 to -0.117.

Compared with “CMTM3_Q96MX0_38_AFLCSLK (UniProt Q96MX0)”, “CNNM4_Q6P4Q7_220_IVQNCGTEK<|>CNNM2_Q9H8M5_293_IVQNCGTEK (UniProt Q9H8M5+Q6P4Q7)” is higher in “probe-labelled cysteine peptide fold change” value: -0.91 for the first, -0.2 for the second.

Going from “DDAH2_O95865_220_AMAVLTDHPYASLTLPDDAAADCLFLRPGLPGVPPFLLHR (UniProt O95865)” to “CYB5R4_Q7L1T6_278_CQLISK (UniProt Q7L1T6)”, the “probe-labelled cysteine peptide fold change” value falls from 0.061 to -0.0627.

Compared with “COPG1_Q9Y678_440_ETGLSHLCEFIEDCEFTVLATR (UniProt Q9Y678)”, “DGLUCY_Q7Z3D6_316_GIGHLLCK (UniProt Q7Z3D6)” is lower in “probe-labelled cysteine peptide fold change” value: 0.0873 for the first, -0.0414 for the second.

First: CNN2_Q99439_215_CASQVGMTAPGTR (UniProt Q99439)
Second: DGLUCY_Q7Z3D6_265_APPGCLTPER (UniProt Q7Z3D6)
The “probe-labelled cysteine peptide fold change” value of the first is higher: -0.0958 for the first, -0.239 for the second.

Compared with “DENND4A_Q7Z401_952_GSADCLPK (UniProt Q7Z401)”, “CUL3_Q13618_462+464_LKTECGCQFTSK (UniProt Q13618)” is higher in “probe-labelled cysteine peptide fold change” value: -0.312 for the first, -0.0794 for the second.

Going from “COPE_O14579_225_CSPTLLLLNGQAACHMAQGR (UniProt O14579)” to “DKC1_O60832_74_TTHYTPLACGSNPLKR (UniProt O60832)”, the “probe-labelled cysteine peptide fold change” value falls from 0.0563 to -0.0751.

Going from “COQ8B_Q96D53_508_AHIACR (UniProt Q96D53)” to “DDX20_Q9UHI6_98_CGLDLIVQAK (UniProt Q9UHI6)”, the “probe-labelled cysteine peptide fold change” value rises from -0.221 to -0.0986.

First: DDX50_Q9BQ39_242_LSVACFYGGTSYQSQINHIR (UniProt Q9BQ39)
Second: DHX9_Q08211_1099_LQISHEAAACITGLR (UniProt Q08211)
The “probe-labelled cysteine peptide fold change” value of the first is higher: 0.333 for the first, 0.136 for the second.

First: DHX8_Q14562_1108_AICSGFFR (UniProt Q14562)
Second: CRABP1_P29762_130_ELANDELILTFGADDVVCTR (UniProt P29762)
The “probe-labelled cysteine peptide fold change” value of the first is lower: -0.267 for the first, 0.082 for the second.

Going from “COPB1_P53618_248_CIYNLLQSSSPAVKYEAAGTLVTLSSAPTAIK (UniProt P53618)” to “DKK2_Q9UBU2_214_ICKPVLHQGEVCTK (UniProt Q9UBU2)”, the “probe-labelled cysteine peptide fold change” value falls from 0.0928 to -0.0653.

In the case of CTSZ_Q9UBR2_179_ECHAIR (UniProt Q9UBR2), the “probe-labelled cysteine peptide fold change” value is reported as 0.892.
